PubChem BioAssay (EPA / NIEHS)
Results filed as inconclusive are left out. Calls of active or inactive are those of the source. Rule for the calls: active = hit-call score of the fitted dose curve at least 0.9, where 1 is the maximum; inconclusive = response in the unintended direction; inactive = score below 0.9.

read-out: ABC Transporter (ABCB1), ABCB1 (gene 5243); experiment: CLD_ABCB1_48hr: CellzDirect (CLD) Gene Expression Assay for ABC Transporter (ABCB1) at 48 hours (AID 2283695);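 for AC50: potency for induction meaning increase of mRNA over DMSO vehicle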
Procedure: CLD_48hr is a cell-based, multiplexed-readout assay that uses hepatocyte, a human liver primary cell, with measurements taken at 48 hours after chemical dosing in a 96-well plate.CLD_ABCB1_48hr is one of 16 assay component(s) measured or calculated from the CLD_48hr assay. It is designed to make measurements of mRNA induction, a form of inducible reporter, as detected with chemiluminescence signals by Quantitative Nuclease Protection Assay (qNPA) technology.Data from the assay component CLD_ABCB1_48hr was analyzed at the endpoint, CLD_ABCB1_48hr, in the positive analysis fitting direction relative to DMSO as the negative control and baseline of activity. Using a type of inducible reporter, gain-of-signal activity can be used to understand changes in the reporter gene as they relate to the gene ABCB1. Furthermore, this assay endpoint can be referred to as a primary readout. To generalize the intended target to other relatable targets, this assay endpoint is annotated to the transporter intended target family, where subfamily is ABC transporter.
Human hepatocyte cultures were treated daily for two consecutive days with fresh dosing solutions containing appropriate concentrations of the 320 ToxCast chemicals (chemical identities were blinded to CellzDirect and other ToxCast collaborators), vehicle control (0.2% DMSO), and positive control inducers as summarized in Table 1. Due to the large number of treatment groups and chemicals examined, the ToxCast chemicals were divided into two groups (spanning two independent cultures of hepatocytes from separate donor preparations (Hu778: ToxCast plates 1 and 2; Hu776: ToxCast plates 3 and 4). Each preparation of human hepatocyte cultures was treated with respective vehicle control, medium only control, set of six positive controls/reference chemicals for the five hepatic receptor pathways, and a subset of eight of the ToxCast chemicals (indoxacarb, pyrithiobac-sodium, norflurazon, cyhalofop-butyl, methomyl, thiram, acetochlor, and propiconazole). These replicate data, coupled with internal replicates designed within the blinded ToxCast chemical library, provided additional data to evaluate interindividual differences between hepatocyte preparations and their potential impact on chemical profiles.Cell morphology and integrity were evaluated using phase-contrast microscopy as an indicator of hepatocyte cell health (Tyson & Green, 1987). Cultures for each treatment group (i.e., media, vehicle [0.2% DMSO], positive control inducers [multiple concentrations], and the ToxCast chemicals [multiple concentrations]) were observed and cell morphology was assessed relative to vehicle control cultures at each harvest time point (0, 6, 24, or 48 h). […] Images were evaluated at the conclusion of the study to assess changes in cell integrity and account for the effects of chemical exposure on uncharacteristic changes in concentration-dependent gene expression profiles. The results from these determinations of apparent cytotoxicity were annotated (yes/no) alongside the corresponding qNPA data for reference.At the conclusion of each treatment period, hepatocyte cultures (96-well) were washed with 1 volume of HBSS, lysed by addition of 25 ul ArrayPlate lysis buffer (HTG, Tucson, AZ), and 70 ul/well of Denaturation Oil, denatured by incubation at 95C for 10 min, and frozen at approximately -70C until analysis by nuclease protection assay (qNPA) (Roberts et al., 2007). For qNPA analysis, cell lysates were thawed at 50C for approximately 30 min, qNPA probes were added, and samples were incubated at 95C for 10 min to begin the detection process by denaturing the target RNA, dissociating the duplexes and secondary structure hybridization. At the conclusion of the hybridization period, S1 nuclease reagent was added to each sample to digest all nonprotected nucleotides at 50C for 60-90 min. […]

| SMILES | outcome | AC50 |
| --- | --- | --- |
| COc1nc(NC(C)C)nc(NC(C)C)n1 | inactive | – |
| COc1ccc(C(c2ccc(OC)cc2)C(Cl)(Cl)Cl)cc1 | inactive | – |
| CS/C(C)=N/OC(=O)N(C)SN(C)C(=O)O/N=C(\C)SC | inactive | – |
| N#Cc1nn(-c2c(Cl)cc(C(F)(F)F)cc2Cl)c(N)c1S(=O)C(F)(F)F (stereo not given) | – | 4.65 µM (active) |
| COC(=O)N(OC)c1ccccc1COc1ccn(-c2ccc(Cl)cc2)n1 | inactive | – |
| CCCCC(CC)COC(=O)c1ccccc1C(=O)OCC(CC)CCCC (stereo not given) | inactive | – |
| CC1COC(Cn2cncn2)(c2ccc(Oc3ccc(Cl)cc3)cc2Cl)O1 (stereo not given) | inactive | – |
| OC(c1ccc(Cl)cc1)(c1cncnc1)c1ccccc1Cl (stereo not given) | – | 17.2 µM (active) |
| N#CC(CCc1ccc(Cl)cc1)(Cn1cncn1)c1ccccc1 (stereo not given) | inactive | – |
| CCOC(=O)CC(SP(=S)(OC)OC)C(=O)OCC (stereo not given) | inactive | – |
| O=C(O)COc1nc(Cl)c(Cl)cc1Cl | inactive | – |
| CCOc1cc(Oc2ccc(C(F)(F)F)cc2Cl)ccc1[N+](=O)[O-] | inactive | – |
| Cc1cc(Cl)ccc1OCC(=O)O | inactive | – |
| C=CCC1=C(C)C(OC(=O)C2C(C=C(C)C)C2(C)C)CC1=O (stereo not given) | inactive | – |
| C=CCC1=C(C)[C@@H](OC(=O)[C@@H]2[C@@H](C=C(C)C)C2(C)C)CC1=O | inactive | – |
| CCCCNC(=O)OCC#CI | inactive | – |
| COC(=O)c1ccccc1C(=O)OC | inactive | – |
| Cc1c(F)c(F)c(COC(=O)C2C(/C=C(\Cl)C(F)(F)F)C2(C)C)c(F)c1F (stereo not given) | inactive | – |
| CCc1nn(C)c(C(=O)NCc2ccc(C(C)(C)C)cc2)c1Cl | inactive | – |
| COC(=O)C=C(C)OP(=O)(OC)OC | inactive | – |

| SMILES | outcome | AC50 |
| --- | --- | --- |
| CCON=C(CC)C1=C(O)CC(c2c(C)cc(C)cc2C)CC1=O (stereo not given) | inactive | – |
| CC(C)Oc1cc(-n2nc(C(C)(C)C)oc2=O)c(Cl)cc1Cl | inactive | – |
| CC(C)(C)c1ccc(CSc2cnn(C(C)(C)C)c(=O)c2Cl)cc1 | inactive | – |
| C#CCOS(=O)OC1CCCCC1Oc1ccc(C(C)(C)C)cc1 (stereo not given) | inactive | – |
| CNC(=O)ON=CC(C)(C)SC | inactive | – |
| N#Cc1cc(Br)c(O)c(Br)c1 | inactive | – |
| CCCC1COC(Cn2cncn2)(c2ccc(Cl)cc2Cl)O1 (stereo not given) | inactive | – |
| Fc1ccc(Oc2ccnc3cc(Cl)cc(Cl)c23)cc1 | inactive | – |
| COP(=S)(OC)Oc1nc(Cl)c(Cl)cc1Cl | inactive | – |
| CCCN(CCC)c1c([N+](=O)[O-])cc(S(N)(=O)=O)cc1[N+](=O)[O-] | inactive | – |
| COc1nc(C)nc(NC(=O)NS(=O)(=O)c2ccccc2CCC(F)(F)F)n1 | inactive | – |
| COC(=O)C(C)Oc1ccc(Oc2ccc(Cl)cc2Cl)cc1 (stereo not given) | inactive | – |
| CCCCOC(=O)c1ccccc1C(=O)OCCCC | inactive | – |
| CCOC(=O)C(Cl)Cc1cc(-n2nc(C)n(C(F)F)c2=O)c(F)cc1Cl (stereo not given) | inactive | – |
| COc1nc(C)nc(NC(=O)NS(=O)(=O)c2ccccc2Cl)n1 | inactive | – |
| Cc1ccc(-c2c(Cl)nc(C#N)n2S(=O)(=O)N(C)C)cc1 | inactive | – |
| C=CC1(C)OC(=O)N(c2cc(Cl)cc(Cl)c2)C1=O (stereo not given) | inactive | – |
| CCCCNC(=O)n1c(NC(=O)OC)nc2ccccc21 | inactive | – |
| CO/C=C(/C(=O)OC)c1ccccc1Oc1cc(Oc2ccccc2C#N)ncn1 | – | 30.2 µM (active) |
| CC(C)C1(C)N=C(c2nc3ccccc3cc2C(=O)O)NC1=O (stereo not given) | inactive | – |
